Data reported in paper PMC5540273 (PLoS ONE, 2017).

Columns and labels:
Settings in all cases: concentration: 1 μM, replicates: in singlicate; n = 1
PDGFRB = tested on: PDGFRB
PDPK1 = tested on: PDPK1
PFTAIRE2 = tested on: PFTAIRE2
PFTK1 = tested on: T1, PFTK1
T1 construct: gene CDK14

PHKG1 = tested on: PHKG1
PHKG2 = tested on: PHKG2
PIK3C2B = tested on: PIK3C2B
PIK3C2G = tested on: PIK3C2G
PIK3CA = tested on: PIK3CA
PIK3CB = tested on: PIK3CB
PIK3CD = tested on: PIK3CD
PIK3CG = tested on: PIK3CG
PIK4CB = tested on: T2, PIK4CB
T2 construct: gene PI4KB

PIKFYVE = tested on: PIKFYVE
PIM1 = tested on: PIM1
PIM2 = tested on: PIM2
PIM3 = tested on: PIM3
PIP5K1A = tested on: PIP5K1A
PIP5K1C = tested on: PIP5K1C
PIP5K2B = tested on: PIP5K2B
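Further: KINOMEscan kinase panel screen.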

| Structure (SMILES) | %Inh (PDGFRB) [%] | %Inh (PDPK1) [%] | %Inh (PFTAIRE2) [%] | %Inh (PFTK1) [%] | %Inh (PHKG1) [%] | %Inh (PHKG2) [%] | %Inh (PIK3C2B) [%] | %Inh (PIK3C2G) [%] | %Inh (PIK3CA) [%] | %Inh (PIK3CB) [%] | %Inh (PIK3CD) [%] | %Inh (PIK3CG) [%] | %Inh (PIK4CB) [%] | %Inh (PIKFYVE) [%] | %Inh (PIM1) [%] | %Inh (PIM2) [%] | %Inh (PIM3) [%] | %Inh (PIP5K1A) [%] | %Inh (PIP5K1C) [%] | %Inh (PIP5K2B) [%] |
| --- | --- | --- | --- | --- | --- | --- | --- | --- | --- | --- | --- | --- | --- | --- | --- | --- | --- | --- | --- | --- |
| N#Cc1ccc(Oc2ccc(Nc3ncnc4cc[nH]c34)cc2Cl)cc1 | 31 | 1 | 11 | 17 | 5 | 18 | 0 | 28 | 5 | 11 | 36 | 0 | 0 | 7 | 20 | 6 | 29 | 0 | 0 | 11 |
| Fc1ccc(-c2ncn(CCCNCc3ccccc3)c2-c2ccncc2)cc1 | 24 | 6 | 0 | 0 | 0 | 16 | 1 | 31 | 3 | 0 | 3 | 4 | 24 | 2 | 10 | 23 | 28 | 0 | 0 | 12 |
| Oc1ccc2ncnc(Nc3ccc(OCc4ccccc4)cc3)c2c1 [GI262866] | 21 | 0 | 13 | 29 | 0 | 0 | 0 | 0 | 0 | 0 | 5 | 0 | 1 | 0 | 0 | 0 | 33 | 0 | 19 | 19 |
| COc1ccc(NC(=O)Nc2ccc(C)c(-c3ccc(C(=O)Nc4ccncc4)cc3)c2)cc1 [GSK1398475] | 100 | 0 | 20 | 24 | 0 | 0 | 0 | 0 | 0 | 0 | 0 | 0 | 0 | 0 | 0 | 0 | 3 | 0 | 17 | 0 |
| CC(=O)Nc1n[nH]c2ncc(-c3ccccc3)cc12 [SB-548492] | 90 | 0 | 14 | 12 | 2 | 0 | 3 | 23 | 0 | 0 | 0 | 26 | 44 | 0 | 7 | 0 | 14 | 10 | 0 | 8 |
| COc1ccc(-c2oc3ncnc(N)c3c2-c2ccc(OC)cc2)cc1 [SB-589132] | 41 | 0 | 17 | 0 | 0 | 0 | 0 | 10 | 0 | 0 | 4 | 10 | 10 | 23 | 0 | 0 | 0 | 48 | 54 | 11 |
| CS(=O)(=O)CCNCc1nc(-c2ccc3ncnc(Nc4ccc(OCc5cccc(F)c5)c(Cl)c4)c3c2)cs1.Cl [GW583340] | 12 | 0 | 12 | 16 | 0 | 0 | 37 | 0 | 0 | 0 | 29 | 0 | 26 | 0 | 20 | 0 | 8 | 1 | 38 | 0 |
| C[C@@H]1CCN(C(=O)CO)C[C@@H]1N(C)c1ncnc2[nH]ccc12 | 14 | 0 | 0 | 0 | 4 | 0 | 0 | 3 | 0 | 0 | 5 | 0 | 0 | 48 | 0 | 0 | 0 | 16 | 0 | 0 |
| Cc1ccc(O)cc1Nc1cc(C(F)(F)F)nc2ccc(-c3ccncc3)cc12 [GW630823] | 10 | 0 | 34 | 5 | 14 | 5 | 0 | 15 | 1 | 0 | 0 | 0 | 0 | 0 | 4 | 3 | 11 | 0 | 0 | 0 |
| Nc1nc(-c2ccc3c(N)n[nH]c3c2)cc(N2CCCCC2)n1 [GSK2228768] | 8 | 94.6 | 1 | 9 | 0 | 0 | 0 | 0 | 0 | 0 | 0 | 0 | 0 | 0 | 0 | 0 | 0 | 0 | 31 | 4 |
| Cn1ccc2ncnc(Oc3ccc(NC(=O)Nc4cccnc4)c(Cl)c3)c21 | 99.7 | 0 | 10 | 0 | 15 | 0 | 6 | 19 | 4 | 3 | 8 | 7 | 0 | 0 | 1 | 0 | 0 | 0 | 1 | 35 |
| O=C(NCCCN1CCCC1=O)c1cnc(NCc2cc(Cl)ccc2Cl)nc1NC1CCNCC1 | 0 | 7 | 0 | 7 | 0 | 1 | 0 | 0 | 0 | 0 | 0 | 7 | 0 | 30 | 0 | 0 | 4 | 0 | 12 | 0 |
| Fc1cccc(COc2ccc(Nc3ncnc4sc(-c5ccc[nH]5)cc34)cc2Cl)c1 [GW707818] | 19 | 5 | 22 | 23 | 0 | 12 | 0 | 7 | 0 | 1 | 0 | 0 | 0 | 0 | 20 | 0 | 14 | 29 | 46 | 0 |
| COC(=O)c1cccc(NC(=O)NCCNc2ccnc(Nc3ccc(F)cc3)n2)c1 [GSK1379883] | 51 | 5 | 9 | 18 | 0 | 0 | 4 | 0 | 9 | 0 | 0 | 8 | 0 | 1 | 0 | 0 | 0 | 34 | 56 | 5 |
| Nc1nc(-c2ccccn2)c(-c2ccnc3ccccc23)s1 [GW548057] | 23 | 0 | 9 | 29 | 0 | 6 | 0 | 0 | 7 | 14 | 0 | 10 | 0 | 33 | 0 | 0 | 0 | 54 | 87 | 14 |
| CC(C)(C)OC(=O)NC1CCCN(c2cc(-c3ccc4c(N)n[nH]c4c3)nc(N)n2)C1 (stereo not shown) [GSK2286096] | 14 | 84 | 18 | 0 | 0 | 0 | 0 | 0 | 0 | 0 | 0 | 19 | 1 | 0 | 9 | 0 | 5 | 0 | 7 | 19 |
| CC(C)N1CCC(n2cnc(-c3ccc(F)cc3)c2-c2ccnc(N)n2)CC1 [SB-223132] | 0 | 5 | 0 | 2 | 28 | 0 | 0 | 0 | 0 | 0 | 0 | 7 | 0 | 10 | 29 | 22 | 10 | 54 | 49 | 0 |
| O=C(c1ccc(-c2cc(-c3c[nH]nc3-c3ccccn3)ccn2)cc1)N1CCCC1 [GW792479] | 4 | 0 | 6 | 0 | 0 | 19 | 0 | 5 | 0 | 0 | 0 | 0 | 4 | 19 | 100 | 21 | 8 | 0 | 14 | 0 |
| COC(=O)c1c(-c2ccccc2)c2cc(Cl)ccc2c(=O)n1Cc1ccc(S(C)(=O)=O)cc1 | 78 | 16 | 0 | 11 | 4 | 0 | 10 | 24 | 10 | 21 | 34 | 25 | 46 | 0 | 1 | 16 | 2 | 16 | 0 | 49 |
| CNc1nccc(-c2c(-c3ccc(F)cc3)ncn2CCCN2CCOCC2)n1 [SB-222516] | 4 | 0 | 9 | 0 | 0 | 0 | 0 | 3 | 0 | 6 | 0 | 0 | 20 | 0 | 0 | 0 | 81 | 6 | 17 | 0 |
